Measurements from PubChem BioAssay AID504652 (National Center for Advancing Translational Sciences (NCATS), 2011).
Hit rate of the full screen: of about 360,000 compounds, about 11,000 (3.1%) were called active. This excerpt belongs to a sample that is enriched for actives. Unmarked numbers belong to inactive results. Rule as the data show it: active = activity change below about -30%; inactive = the rest.

These molecules were tested against D(1A) dopamine receptor (Homo sapiens) (UniProt P21728) (assay: Antagonist of Human D 1 Dopamine Receptor: qHTS). Settings: HEK293 TREx D1 cells, calcium flux, dopamine EC80; at 10 µM; hits give low values.
Outline: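 Tetracycline-induced HEK293 T-REx cells with force-coupled D1 receptor were loaded with a no-wash calcium dye. Compound was added after a 10 s baseline and read kinetically for 180 s; EC80 dopamine was then added and calcium flux followed another 180 s.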
% is scaled to controls: 0 for no effect and ±100 for the full control effect.

Chain of D(1A) dopamine receptor (Homo sapiens) (P21728 whole entry, looked up): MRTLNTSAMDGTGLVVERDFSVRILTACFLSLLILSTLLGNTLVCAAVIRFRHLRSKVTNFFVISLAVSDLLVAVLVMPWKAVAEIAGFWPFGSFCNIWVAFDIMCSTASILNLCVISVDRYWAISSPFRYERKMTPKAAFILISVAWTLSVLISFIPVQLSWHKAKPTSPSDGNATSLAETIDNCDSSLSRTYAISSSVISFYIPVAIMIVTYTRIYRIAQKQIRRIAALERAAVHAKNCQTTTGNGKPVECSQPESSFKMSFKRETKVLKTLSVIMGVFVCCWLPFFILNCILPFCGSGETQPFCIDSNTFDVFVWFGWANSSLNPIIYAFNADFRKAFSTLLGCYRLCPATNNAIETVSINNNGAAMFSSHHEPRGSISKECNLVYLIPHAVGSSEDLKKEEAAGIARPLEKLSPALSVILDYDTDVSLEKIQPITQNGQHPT

Structure (SMILES) | activity change, negative = inhibition
CC1CCCN(CCOCCOc2ccccc2-c2ccccc2)C1 (stereo unspecified) | -48.5% (active)
Cc1oc(C)c2c(=O)cc(-c3ccc4c(c3)OCO4)cc(OC(=O)c3ccc(Cl)cc3)c12 | -1.78%
Cc1nn(C)c(Oc2ccccc2)c1CCNS(=O)(=O)c1ccc(F)cc1 | -5.72%
CCOc1cccc(NC(=O)c2ccc(F)c(S(=O)(=O)N(CC)c3cccc(C)c3)c2)c1 | 16.1%
CCOc1ccccc1C1CC(c2ccc(Cl)cc2)Nc2nc(N)nn21 (stereo unspecified) | 13.6%
CN(c1ccccc1)S(=O)(=O)c1cccc(NC(=O)Cc2c(F)cccc2Cl)c1 | -47.4% (active)
CCOC(=O)c1ccc(NC(=O)CCn2cnnn2)cc1 | 14.2%
Cc1cccc(C(=O)NCCCN2CCCC2=O)c1 | -31.5% (active)
C=C(C)CNc1cc(S(=O)(=O)N2CCOCC2)ccc1Oc1ccccc1 | -20.5%
Cc1ccc(S(=O)(=O)N2CCc3cc(C(=O)Nc4ccc(Cl)cc4C)ccc32)cc1 | 3.15%
O=C(Nc1nnc(S(=O)(=O)N2CCCc3ccccc32)s1)c1cccc(F)c1 | -7.22%
O=[N+]([O-])c1ccc(N2CCN(c3ccc(O)cc3)CC2)c(Cl)c1 | -19%
COc1ccc(NC(=O)CSc2nnc(-c3nnn(-c4ccc(F)cc4)c3C)o2)cc1 | -7.41%
Cc1cc(C)cc(OCC(=O)Nc2nc(-c3ccc(F)cc3)ns2)c1 | -4.25%
Cc1ccc(OC(=O)CSc2nnc(-c3cccs3)o2)cc1 | -6.25%
O=C(COc1ccccc1)Nc1ccc(N2CCN(C(=O)c3cccs3)CC2)cc1 | -10.9%
Cc1ccc(-n2c3nc(=O)[nH]c(=O)c-3cc3c(Cl)cccc32)cc1 | 7.04%
CCCCCn1c(CCNC(=O)c2ccc(F)cc2)nc2ccccc21 | -29.3%
COc1ccccc1Cc1nc2ccccc2nc1SCC(=O)N1CCCc2ccccc21 | -2.97%

Structure (SMILES) | activity change, negative = inhibition
Cc1ccc(C(=O)Nc2ccc(OCc3cc(=O)n4c5c(sc4n3)CCCC5)cc2)cc1 | -13.4%
CC(=O)Oc1cccc(N2C(=O)CC(Nc3ccc(N4CCOCC4)cc3)C2=O)c1 (stereo unspecified) | 9.21%
O=C(c1ccc(Cl)c(Cl)c1)N1CCCC1 | -10.9%
Cc1nnc(NC(=O)CSc2nc3c([nH]c4ccccc43)c(=O)n2-c2cccc(Cl)c2)s1 | -3.1%
Cn1ccnc1SCC(=O)Nc1ccc2c(c1)OCCO2 | 7.91%
Fc1ccc2[nH]c3c(N4CCSCC4)ncnc3c2c1 | -30.2% (active)
COc1ccc(NC(=O)CCN2CCCC2)c(OC)c1 | 0.848%
CCOC(=O)c1cc(-c2ccccc2)n(CCC(=O)Nc2ccccc2CC)c1C | -5.19%
O=C(NCCCN1CCOCC1)c1ccc([N+](=O)[O-])cc1[N+](=O)[O-] | -7.86%
CC1CCc2noc(NC(=O)c3ccc([N+](=O)[O-])cc3)c2C1 (stereo unspecified) | -19.9%
CSc1ccc(CCNC(=O)C2CCN(c3nnc(-n4cccc4)s3)CC2)cc1 | 11.1%
Cc1ccccc1CNC(=O)C1CCCN(S(=O)(=O)N(C)c2ccc(F)cc2)C1 (stereo unspecified) | -10.3%
COc1ccccc1C(=O)NC(CCSC)C(=O)N1CCN(C(C)=O)CC1 (stereo unspecified) | -23.2%
Cc1ccc(CN(C(=O)c2ccccc2[N+](=O)[O-])c2ccccn2)cc1 | -7.2%
CCn1c2ccccc2c2nnc(SCC(=O)O)nc21 | 6.1%
COc1cc2nc(NCC(C)c3ccccc3)n3nc(-c4ccccc4)nc3c2cc1OC (stereo unspecified) | -4.86%
CC(Oc1ccc(F)cc1F)C(=O)/C=C/N(C)C (stereo unspecified) | 2.85%
CCCCN(CC)CCCNC(=O)c1nn(C)c2c1CSc1ccccc1-2 | 13%
COC(=O)c1ccc(COc2cc([N+](=O)[O-])cc3cccnc23)cc1 | -0.242%

Structure (SMILES) | activity change, negative = inhibition
COc1ccc(NC(=O)CCC(=O)Nc2cc(OC)c(NC(=O)c3ccco3)cc2OC)c(OC)c1 | -3.66%
O=C(CCl)Nc1ccc(Sc2ccc(NC(=O)CCl)cc2)cc1 | -33.1% (active)
CCN(CC)S(=O)(=O)c1ccc2c(c1)N(CC(=O)NCC(C)c1ccccc1)C(=O)CO2 (stereo unspecified) | 6.95%
COc1ccc(OCC(=O)Nc2cccc(C(=O)OCc3cc(=O)n4nc(C)sc4n3)c2)cc1 | -3.25%
COc1cc(NC(=O)C2=CC(c3ccc(C)cc3)=NS(=O)(=O)N2C)cc(OC)c1OC | -12.9%
Cc1ccc(-n2ncc3c(NCCCn4ccnc4)ncnc32)cc1Cl | -30.7% (active)
O=C(c1ccc(C(F)(F)F)cc1)N1CCC(c2nc(-c3ccc(S(=O)(=O)N4CCCC4)cc3)no2)CC1 | -0.206%
COc1ccc(CCNC(=O)c2ccc(CSCc3ccc(C)cc3)o2)cc1OC | -24.7%
CN(c1ccccc1)S(=O)(=O)c1cccc(NC(=O)Cc2ccc(Cl)cc2)c1 | -23.4%
CCc1cccc(NC(=O)c2cc(-c3ccccc3)n[nH]2)c1 | -7.87%
CCCCc1nn2c(=O)cc(COC(=O)c3cccc(NC(=O)COc4ccccc4)c3)nc2s1 | -12.5%
CCc1ccc(CNC(=O)c2cc3c(=O)n(CC)c4ccccc4c3s2)cc1 | 11%
CCC(C)Nc1oc(-c2ccc(COc3ccc(Cl)cc3)o2)nc1C#N (stereo unspecified) | -2.28%
O=C(CC1NCCc2ccccc21)Nc1cccc(Cl)c1 (stereo unspecified) | -31.7% (active)
NS(=O)(=O)c1ccc2nc(NC(=O)COc3ccccc3)sc2c1 | -38.3% (active)
Cc1ccc(C(=O)CSc2nc(-c3ccccc3)nc3c2CCCC3)c(C)c1 | 17.2%
N#Cc1nc(COc2ccc(Cl)cc2)oc1N1CCCC1 | -31.6% (active)
C#CCOCCOCCOCCNc1nc(N2CCN(C(=O)[C@H](CCCCN)n3cc([C@@H](N)C(C)CC)nn3)CC2)nc(N2CCN(C(=O)[C@H](Cc3ccc(O)cc3)n3cc([C@@H](N)C(C)CC)nn3)CC2)n1 (stereo partly specified) | -11.3%
